Growth data for seven compounds are collected here from PubChem BioAssay (NCI).

Test systems include HCT-15 colon; HT29 colon; SNB-75 CNS; SNB-19 CNS; U251 CNS; PC-3 prostate; SK-MEL-5 melanoma; UACC-62 melanoma; LOX IMVI melanoma; SK-MEL-28 melanoma; SK-MEL-2 melanoma; SN12C renal; UO-31 renal; TK-10 renal; ACHN renal; CAKI-1 renal; A498 renal; CCRF-CEM leukemia; MOLT-4 leukemia.
Holding throughout (experiment): NCI-60 one-dose screen, 48 h (100 = growth as untreated, 0 = no growth, -100 = all killed)
Details in all cases: 10 µM unless noted

The structures appear in SMILES notation. About 83,000 compounds went through this panel and 20% of them were active in at least one assay; those are over-represented in the sample as a whole.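 Percent growth is the endpoint: 0 to 100 indicates growth inhibition (40 means 60% inhibition), 0 means no net growth, and negative values indicate cell death.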 A number with no mark means an inactive call. Activity calls are given as the source filed them. Rule for the calls: active = growth percent below 10; inactive = the rest.

Turning to `O=C(N/N=C/c1c(Cl)cccc1Cl)c1ccccc1Nc1ccnc(C(F)(F)F)c1`, the growth in the assay with HCT-15 colon was 64.8%; with HT29 colon, 90.9%; with SNB-75 CNS, 62.8%; in the assay with SNB-19 CNS, 68.3%; with U251 CNS it was 67.7%; with PC-3 prostate, 51%. Further, the growth was 41.2% in the assay on SK-MEL-5 melanoma; 55.6% with UACC-62 melanoma; 62.3% in the assay with LOX IMVI melanoma; 84.2% in the assay on SK-MEL-28 melanoma; 69.6% in the assay with SK-MEL-2 melanoma; 75.7% with SN12C renal. The growth in the assay with UO-31 renal was 84.1%; with TK-10 renal, 95.4%; in the assay on ACHN renal, 78.8%; in the assay with CAKI-1 renal it was 77.6%; in the assay with A498 renal, 73.6%; in the assay on CCRF-CEM leukemia, 81.6%. Further, the growth in the assay with MOLT-4 leukemia was 63.4%.

For `Cc1ccc(S(=O)(=O)OC2COCOC2C(OS(=O)(=O)c2ccc(C)cc2)C2OCOCC2OS(=O)(=O)c2ccc(C)cc2)cc1` (stereo not drawn), the growth was 107% in the assay on HCT-15 colon; 98.7% in the assay with HT29 colon; 115% in the assay on SNB-75 CNS; 108% in the assay on SNB-19 CNS; 102% in the assay with U251 CNS; 97.6% in the assay on PC-3 prostate. The growth in the assay with SK-MEL-5 melanoma is 99.9%; in the assay with UACC-62 melanoma, 98.3%; in the assay with LOX IMVI melanoma, 103%; with SK-MEL-28 melanoma it was 118%; in the assay on SK-MEL-2 melanoma, 104%; in the assay on SN12C renal, 91.3%. The growth in the assay with UO-31 renal is 95.8%; in the assay with TK-10 renal, 101%; in the assay with ACHN renal it was 105%; with CAKI-1 renal, 105%; in the assay on A498 renal, 95.9%; with CCRF-CEM leukemia, 100%. For the same compound, the growth in the assay on MOLT-4 leukemia is 90.1%.

Consider `COc1ccc(/C=C2\CCCC3=C2NC(C)=NC3c2ccc(OC)c(OC)c2)cc1OC` (stereo not drawn), for which the growth with HCT-15 colon was -61.7% (active); in the assay on HT29 colon it was -2.36% (active); in the assay on SNB-75 CNS it was 35.2%; in the assay with SNB-19 CNS it was 60.4%; in the assay with U251 CNS, 18.3%; in the assay on PC-3 prostate, 32%. Besides, the growth was 6.23% (active) in the assay with SK-MEL-5 melanoma; 10.9% in the assay with UACC-62 melanoma; -72.7% (active) in the assay on LOX IMVI melanoma; 23% with SK-MEL-28 melanoma; 5.93% (active) in the assay on SK-MEL-2 melanoma; 5.95% (active) in the assay with SN12C renal. Further, the growth with UO-31 renal is 34.3%; with TK-10 renal, 12.2%; in the assay on ACHN renal, 9.82% (active); with CAKI-1 renal, 5.12% (active); in the assay on A498 renal it was 5.88% (active); with CCRF-CEM leukemia, -20% (active). Moreover, the growth with MOLT-4 leukemia is -23.2% (active).

On to `O=C(Nc1ccc(I)cc1)c1cccc([N+](=O)[O-])c1O`, for which the growth is 18.6% in the assay with HCT-15 colon; 28.1% in the assay on HT29 colon; 41.2% with SNB-75 CNS; 16.8% with SNB-19 CNS; 10.3% in the assay with U251 CNS; 7.46% (active) in the assay on PC-3 prostate. Moreover, the growth in the assay on SK-MEL-5 melanoma is -44.1% (active); with UACC-62 melanoma, 20.8%; in the assay with LOX IMVI melanoma, 8.65% (active); with SK-MEL-28 melanoma, 21.5%; in the assay on SK-MEL-2 melanoma it was -11.9% (active); with SN12C renal, 20.3%. Also, the growth with UO-31 renal was -0.371% (active); in the assay with TK-10 renal, 7.73% (active); in the assay with ACHN renal, 21.8%; with CAKI-1 renal it was 13.4%; with A498 renal, -6.2% (active); in the assay with CCRF-CEM leukemia, 25.9%. The growth with MOLT-4 leukemia is 8.55% (active).

On to `CCOC(=O)c1ccccc1NC(c1ccccc1)c1ccc2cccnc2c1O` (stereo not drawn), for which the growth in the assay on HCT-15 colon was 23%; in the assay on HT29 colon it was 39.4%; in the assay on SNB-75 CNS, 52.7%; with SNB-19 CNS, 30.9%; in the assay on U251 CNS it was 17.7%; with PC-3 prostate it was 25.4%. Moreover, the growth is 4.23% (active) in the assay on SK-MEL-5 melanoma; 12.8% in the assay with UACC-62 melanoma; 11.9% in the assay with LOX IMVI melanoma; 38.3% with SK-MEL-28 melanoma; 50.9% in the assay with SK-MEL-2 melanoma; 35.2% with SN12C renal. Further, the growth in the assay on UO-31 renal is 21%; in the assay with TK-10 renal, 37.3%; in the assay with ACHN renal, 14.4%; in the assay on CAKI-1 renal it was 15.9%; with A498 renal it was 38.4%; in the assay with CCRF-CEM leukemia, 9.7% (active). Moreover, the growth in the assay with MOLT-4 leukemia is 12.6%.

In the case of `COc1ccc(-n2c(C)cc(-c3ccccc3)c2C)cc1`, the growth in the assay on HCT-15 colon was 37.9%; in the assay with HT29 colon, 12.4%; with SNB-75 CNS it was 41.2%; with SNB-19 CNS, 69.6%; in the assay with U251 CNS it was 43.5%; in the assay on PC-3 prostate, 31.7%. Further, the growth was -3.53% (active) in the assay with SK-MEL-5 melanoma; 52.2% in the assay on UACC-62 melanoma; 42.1% in the assay with LOX IMVI melanoma; 58.1% in the assay on SK-MEL-28 melanoma; 40% in the assay with SK-MEL-2 melanoma; 50.5% in the assay on SN12C renal. Further, the growth was 52.3% in the assay with UO-31 renal; 57.3% with TK-10 renal; 62.5% in the assay with ACHN renal; 29.3% in the assay with CAKI-1 renal; 35.2% in the assay with A498 renal; 29.4% in the assay with CCRF-CEM leukemia. The growth in the assay on MOLT-4 leukemia was 17.8%.

Take `CCC(=O)Oc1cc(/C=C/C(=O)O[C@H]2C[C@H]3CN4CCc5c([nH]c6cc(OC)ccc56)[C@@H]4C[C@@H]3[C@@H](C(=O)OC)[C@@H]2OC)ccc1OC`: the growth was 59.8% in the assay on HCT-15 colon; -1.66% (active) with HT29 colon; 36.7% with SNB-75 CNS; 87.2% in the assay with SNB-19 CNS; 61.1% in the assay on U251 CNS; 65.1% in the assay with PC-3 prostate. The growth is 82.9% in the assay with SK-MEL-5 melanoma; 82.9% in the assay with UACC-62 melanoma; 79.5% in the assay with LOX IMVI melanoma; 88.8% in the assay on SK-MEL-28 melanoma; 101% in the assay with SK-MEL-2 melanoma; 55.9% in the assay on SN12C renal. In addition, the growth in the assay on UO-31 renal was 40.9%; with TK-10 renal, 75.2%; in the assay on ACHN renal it was 46.2%; with CAKI-1 renal, 45.6%; in the assay on A498 renal it was 5.24% (active); in the assay with CCRF-CEM leukemia it was 38.1%. Besides, in the assay on MOLT-4 leukemia, the growth is 50.8%.
